This assay in a line: binders from COS7 lysate, DM2A8 probe, primary screen, torsin A project, cell lysate, small-molecule microarray, fluorescence 635/667 (AID 1065). The note with it: higher = more signal, COS7 lysate expressing mutant human TOR1A.
In turn, `CN1C(=O)C2C=CC(C(O)c3cc(C(F)(F)F)cc(C(F)(F)F)c3)N(N3CCCCC3)C2C1=O` (stereo unspecified) gave a composite z-score of -0.392.

Compound `CC(C)[C@@H](CO)NC(=O)[C@H]1[C@@H](c2ccccc2)N(c2ccccc2)O[C@@H]1C` gave a composite z-score of -0.245.

`COc1cc2c(cc1O)C(C1CC1)N(Cc1cc3c(cc1Br)OCO3)CC2` (stereo unspecified) gave a composite z-score of 0.97.

Take `C=CCNC(=O)[C@H]1[C@@H]2C(=O)O[C@@H](c3ccccc3)[C@@H](c3ccccc3)N2[C@@H](c2ccccc2OCCO)[C@]12C(=O)Nc1ccc(C#CC3=CCCCC3)cc12`: the composite z-score was determined as 0.952.

The compound `O=C1C2C=CC(C(O)c3ccc(F)cc3)N(Nc3ccccc3F)C2C(=O)N1c1ccccc1` (stereo unspecified) yielded a composite z-score of -0.333.

As to `COc1cc(OC)c(C(O)C2C=CC3C(=O)NC(=O)C3N2Nc2ccc(Cl)cc2Cl)cc1Br` (stereo unspecified), the composite z-score is -0.0156.

On to `COc1cc2c(cc1O)C=[N+](Cc1cccc(OC(F)(F)F)c1)CC2`, for which the composite z-score turned out to be 0.137.

`COc1ccc([Si](C)(C)[C@H]2[C@H](CC(=O)N3Cc4ccccc4C[C@H]3CO)O[C@@]3(C(=O)N(Cc4ccc(N5CCC5=O)cc4)c4ccccc43)[C@@H]2C)cc1` gave a composite z-score of 0.859.

On to `Cc1ccc(S[C@]2(C(=O)NCCN3CCOCC3)CC(=O)N(Cc3ccccc3)[C@@H]2c2ccc(CO)cc2I)cc1`, for which the composite z-score was -0.883.

The compound `COCCOC(=O)N1C(=O)[C@@]2(c3cc(C#Cc4ccc(OC)cc4)ccc31)[C@H](C(N)=O)[C@H]1C(=O)O[C@H](c3ccccc3)[C@H](c3ccccc3)N1[C@@H]2c1ccccc1OCCO` displayed a composite z-score of 2.16.

On to `[N-]=[N+]=NCc1ccccc1C[C@]1(C(=O)NCC(O)CO)N=C(c2ccc(OCCCO)cc2)O[C@H]1c1ccccc1` (stereo partly specified), for which the composite z-score amounted to 0.34.

Compound `C#CCN(Cc1ccccc1Br)C(/C=C/c1ccccc1)CO` (stereo unspecified) had a composite z-score of 0.0837.

With `C#CCN(CC=C(C)C)[C@H](CO)c1ccccc1`, the composite z-score stood at 0.0737.

With `COc1ccc([Si](C)(C)[C@H]2[C@H](CCO)O[C@@]3(C(=O)N(Cc4ccc(N5C(=O)COc6ccccc65)cc4)c4ccccc43)[C@@H]2C)cc1`, the composite z-score was -0.271.

`CO[C@H]1O[C@H](CO)[C@@H](OC(=O)Nc2ccc(Br)cc2)[C@H](OC(=O)c2cc3ccccc3[nH]2)[C@H]1OC(=O)c1cc2ccccc2[nH]1` had a composite z-score of 1.05.

The compound `CN1C(=O)C2C=CC(C(O)c3ccccc3)N(Nc3ccccc3)C2C1=O` (stereo unspecified) came in with a composite z-score of -0.214.

With `COC(=O)[C@@]1(Cc2ccc(F)cc2)[C@H]2c3cc(C(=O)N4CCCC4)n(Cc4ccc(C)o4)c3C[C@H]2CN1C(=O)c1ccccc1`, the composite z-score is 0.145.

With `CCCCC(=C=CC[C@@H](O)c1ccccc1OCCO)CCO`, the composite z-score is 0.163.

Consider `CC(=O)N1Cc2ccccc2C[C@@]2(COC(c3ccc(OCCCO)cc3)=N2)C1=O`, for which the composite z-score came to 0.842.

In the case of `C[C@]1(C(=O)NC2CC2)c2ccccc2C(=O)N(Cc2cc(C(F)(F)F)cc(C(F)(F)F)c2)[C@H]1c1ccc(CO)cc1`, the composite z-score stood at 0.14.

For the compound `CCCC[C@@H]1C[C@H]1[C@@H](NC(=O)c1ccco1)c1ccc(C(=O)OC)cc1`, the composite z-score is -0.0736.

`C[C@@]1([C@@H](NC(=O)c2ccccc2)c2ccc(-c3ccccc3)cc2)C[C@H]1C1CCCCC1` returned a composite z-score of -0.671.

`COCCOC(=O)N1C(=O)[C@@]2(c3cc(C#CC4=CCCCC4)ccc31)[C@H](c1ccc(O)cc1)N1[C@H](c3ccccc3)[C@H](c3ccccc3)OC(=O)[C@H]1[C@@H]2C(N)=O` displayed a composite z-score of 0.185.

As for `O=C1C2C=CC(C(O)C(c3ccccc3)c3ccccc3)N(n3cnnc3)C2C(=O)N1Cc1ccccc1` (stereo unspecified), the composite z-score came out at 0.488.

On to `CN(C)CCCC[C@@H]1NC(=O)[C@H]2C[C@@H](C(=O)NCCCCCNC(=O)CS)[C@@H](c3cccc(OCCO)c3)N2C1=O`, for which the composite z-score is 0.411.

As for `O=C(O)[C@@]1(CCS(=O)(=O)c2ccccc2)COC(c2ccc(OCCCO)cc2)=N1`, the composite z-score was -0.715.

The compound `[N-]=[N+]=NCc1ccccc1[C@@H]1OC(c2ccc(OCCCO)cc2)=N[C@]1(Cc1ccccc1N=[N+]=[N-])C(=O)N1CCOCC1` registered a composite z-score of 0.485.

As to `CC(C)N1C(=O)[C@@]2(Cc3ccccc31)c1ccccc1C(=O)N(C1CCCCC1)[C@H]2c1ccc(CO)cc1`, the composite z-score was -0.0937.

`CCOC(=O)[C@H]1C/C=C/C[C@H](C(=O)OCC)C(=O)O[C@H]2[C@@H](OC)O[C@H](CO)[C@@H](OC(=O)Nc3ccc(C#N)cc3)[C@@H]2OC1=O` displayed a composite z-score of -0.317.

Consider `COc1ccc(C(O)C2C=CC3C(=O)N(c4ccccc4)C(=O)C3N2Nc2ccccc2F)cc1OCc1ccccc1` (stereo unspecified), for which the composite z-score was -0.217.

`CN(C)C(=O)[C@]1(Cc2ccccc2CN=[N+]=[N-])N=C(c2ccc(OCCCO)cc2)O[C@@H]1c1ccccc1CN=[N+]=[N-]` showed a composite z-score of 1.26.
